Test results from PubChem BioAssay AID1159580 (chemical genetic matrix, 2015).
The campaign covered roughly 5,500 compounds. About 2,000 (36%) were called active. About 18% were inconclusive and are not listed. Rule as the data show it: active = normalized growth mostly below about 0.91 (no sharp cut-off); inconclusive = no clear call, values can overlap the other calls; inactive = mostly above about 0.92. Some of the results follow.

Test: chemical genetic growth profiling, strain panel (AID 1159580);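 also: tested at 20 µM; growth read once vehicle control cultures reached saturation at 30 °C; 1 = growth at the plate median or of vehicle wells; lower values mean less growth of the strain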
Conditions: growth OD
[1] = S. cerevisiae deletion strains, locus YAL013W, strain DEP1, hits give low values
[2] = S. cerevisiae deletion strains, locus YBR229C, strain ROT2, hits give low values
[3] = S. cerevisiae deletion strains, locus YDL101C, strain DUN1, hits give low values
[4] = S. cerevisiae deletion strains, locus YDL134C, strain PPH21, hits give low values
[5] = S. cerevisiae deletion strains, locus YDR150W, strain NUM1, hits give low values
[6] = S. cerevisiae deletion strains, locus YEL061C, strain CIN8, hits give low values
[7] = S. cerevisiae deletion strains, locus YGR078C, strain PAC10, hits give low values
[8] = S. cerevisiae deletion strains, locus YGR229C, strain SMI1, hits give low values
[9] = S. cerevisiae deletion strains, locus YHR030C, strain SLT2, hits give low values
[10] = S. cerevisiae deletion strains, locus YHR087W, strain rtc3, hits give low values
[11] = S. cerevisiae deletion strains, locus YJR043C, strain POL32, hits give low values
[12] = S. cerevisiae deletion strains, locus YJR075W, strain HOC1, hits give low values
[13] = S. cerevisiae deletion strains, locus YKL190W, strain CNB1, hits give low values
[14] = S. cerevisiae deletion strains, locus YLR039C, strain RIC1, hits give low values
[15] = S. cerevisiae deletion strains, locus YLR058C, strain SHM2 (second series), hits give low values
[16] = S. cerevisiae deletion strains, locus YLR085C, strain ARP6, hits give low values
[17] = S. cerevisiae deletion strains, locus YLR262C, strain YPT6, hits give low values
[18] = S. cerevisiae deletion strains, locus YML094W, strain GIM5, hits give low values
[19] = S. cerevisiae deletion strains, locus YMR219W, strain ESC1, hits give low values
[20] = S. cerevisiae deletion strains, locus YMR263W, strain SAP30, hits give low values
[21] = S. cerevisiae deletion strains, locus YMR307W, strain GAS1, hits give low values
[22] = S. cerevisiae deletion strains, locus YNL153C, strain GIM3, hits give low values
[23] = S. cerevisiae deletion strains, locus YNL298W, strain CLA4 (second series), hits give low values
[24] = S. cerevisiae deletion strains, locus YNL322C, strain KRE1, hits give low values
[25] = S. cerevisiae deletion strains, locus YNR030W, strain Alg12, hits give low values
[26] = S. cerevisiae deletion strains, locus YPL055C, strain LGE1, hits give low values
[27] = S. cerevisiae deletion strains, locus YPL241C, strain CIN2, hits give low values
[28] = S. cerevisiae deletion strains, locus YPR135W, strain CTF4, hits give low values
[29] = S. cerevisiae strains, strain wild type, hits give low values
[30] = S. cerevisiae deletion strains, locus YCL061C, strain MRC1, hits give low values
[31] = S. cerevisiae deletion strains, locus YNL128W, strain TEP1, hits give low values
[32] = S. cerevisiae deletion strains, locus YOL006C, strain TOP1, hits give low values

Measured: normalized growth

N#CCC(=O)N(Cc1ccccc1F)C(=O)NC1CCCCC1
inactive: [1] 0.993 | [2] 1.01 | [3] 0.994 | [4] 0.98 | [5] 0.997 | [6] 1 | [7] 0.994 | [8] 0.987 | [9] 0.957 | [10] 0.974 | [11] 0.994 | [12] 0.963 | [13] 1 | [14] 0.915 | [15] 1 | [16] 0.989 | [17] 0.935 | [18] 0.996 | [19] 0.998 | [20] 1 | [21] 0.913 | [22] 0.988 | [23] 1.01 | [24] 1.01 | [25] 0.986 | [26] 1.01 | [27] 0.994 | [28] 0.866 | [29] 0.997

O=C(O)c1cccc([N+](=O)[O-])c1C(=O)Nc1ccc(F)cc1
inactive: [1] 1.01 | [2] 0.996 | [30] 1.01 | [3] 1.01 | [5] 1.03 | [6] 0.98 | [7] 1.01 | [9] 1.1 | [10] 0.965 | [11] 1 | [12] 1.01 | [13] 0.986 | [15] 0.991 | [16] 1 | [18] 1.01 | [19] 0.998 | [20] 0.996 | [21] 0.932 | [31] 0.984 | [22] 1.01 | [23] 0.97 | [24] 1.02 | [25] 0.996 | [26] 0.979 | [27] 1.04 | [28] 1.04
active: [14] 1.22 [resistant] | [17] 1.19 [resistant]

COC(=O)c1cccc([N+](=O)[O-])c1-c1c(C(=O)OC)cccc1[N+](=O)[O-]
inactive: [1] 0.995 | [2] 1.01 | [30] 1.03 | [3] 1.03 | [5] 1.02 | [6] 0.983 | [7] 1.03 | [9] 1.06 | [10] 0.997 | [11] 1.01 | [12] 0.981 | [14] 0.994 | [15] 0.999 | [16] 1.03 | [17] 0.97 | [18] 0.988 | [19] 0.99 | [20] 1.03 | [21] 0.971 | [31] 0.999 | [22] 1.03 | [23] 1.02 | [24] 1 | [25] 1.03 | [32] 1.08 | [26] 0.974 | [27] 1 | [28] 1.06 | [29] 1.02

Cc1cccc(NC(=O)c2ccccc2)c1
inactive: [1] 0.961 | [2] 0.958 | [3] 0.991 | [5] 0.974 | [6] 0.945 | [7] 0.951 | [8] 0.977 | [9] 0.827 | [10] 0.937 | S. cerevisiae deletion strains, locus YJL187C, strain SWE1, hits give low values 0.946 | [11] 0.952 | [12] 0.913 | [13] 0.988 | [14] 0.809 | [15] 0.981 | [16] 0.897 | [17] 0.854 | [18] 0.924 | [19] 0.967 | [20] 0.973 | [31] 0.992 | [22] 0.973 | [23] 0.887 | [24] 0.98 | [25] 0.951 | [26] 0.971 | [27] 0.91 | [28] 0.798

Cc1cc(NS(=O)(=O)c2ccc(NC(=O)c3ccccc3)cc2)no1
inactive: [1] 0.988 | [2] 0.995 | [3] 0.979 | [5] 1.03 | [6] 1.03 | [7] 0.984 | [9] 1.03 | [10] 1.01 | [11] 0.983 | [12] 0.992 | [14] 1.02 | [15] 1.02 | [16] 1.05 | [17] 0.986 | [18] 1.02 | [19] 1.01 | [20] 0.916 | [21] 1.03 | [31] 1 | [22] 1 | [23] 1 | [24] 1.01 | [25] 1 | [26] 1.03 | [27] 1.02 | [28] 0.991

O=C(Nc1cc(-c2ccccc2)[nH]n1)c1ccccc1
inactive: [1] 0.938 | [2] 0.947 | [3] 0.935 | [4] 0.923 | [5] 1.03 | [7] 0.936 | [10] 0.913 | [12] 0.902 | [15] 0.982 | [18] 0.888 | [19] 0.968 | [31] 0.973 | [22] 0.946 | [23] 0.844 | [24] 0.988 | [26] 0.907 | [27] 0.865
active: [6] 0.867 | [9] 0.619 | [11] 0.919 | [13] 0.89 | [14] 0.719 | [16] 0.634 | [17] 0.79 | [21] 0.492 | [25] 0.867 | [32] 0.63 | [28] 0.488
